Mito fusion yeast – qHTS Assay for Small Molecule Inhibitors of Mitochondrial Division or Activators of Mitochondrial Fusion; S. cerevisiae fusion-defective mutant growth rescue, CellTiterGlo 48 h; Potency, µM (series often up to 46.1 µM), for the others: at the top dose growth rescue (activation), usual class: activators; 320,000 compounds, 0.23% hits; further: % of control where 0% means no effect; nearly all actives have a fitted effect of over 45% in size
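Yeast fusion mutant, YPEG (non-fermentable carbon), compound, 48 h at 37C non-permissive; CellTiterGlo added, 10 min RT, luminescence read. Rescued growth = division inhibition.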
RORgamma inh – qHTS for inhibitors of ROR gamma transcriptional activity; Nuclear receptor ROR-gamma (Mus musculus), P51450; Drosophila S2 Gal4-RORgamma UAS-luciferase reporter, 20 h; Potency, µM (series often up to 53.6 µM), for inactives: at the top dose activity change, negative = inhibition, most hits filed as inhibitors; 310,000 compounds, 5.4% hits; further: on the % scale 0 is the no-effect control and ±100 the full control effect; nearly all actives have a fitted effect of over 60% in size
Target sequence (P51450 whole entry, looked up, the tested form may be a part): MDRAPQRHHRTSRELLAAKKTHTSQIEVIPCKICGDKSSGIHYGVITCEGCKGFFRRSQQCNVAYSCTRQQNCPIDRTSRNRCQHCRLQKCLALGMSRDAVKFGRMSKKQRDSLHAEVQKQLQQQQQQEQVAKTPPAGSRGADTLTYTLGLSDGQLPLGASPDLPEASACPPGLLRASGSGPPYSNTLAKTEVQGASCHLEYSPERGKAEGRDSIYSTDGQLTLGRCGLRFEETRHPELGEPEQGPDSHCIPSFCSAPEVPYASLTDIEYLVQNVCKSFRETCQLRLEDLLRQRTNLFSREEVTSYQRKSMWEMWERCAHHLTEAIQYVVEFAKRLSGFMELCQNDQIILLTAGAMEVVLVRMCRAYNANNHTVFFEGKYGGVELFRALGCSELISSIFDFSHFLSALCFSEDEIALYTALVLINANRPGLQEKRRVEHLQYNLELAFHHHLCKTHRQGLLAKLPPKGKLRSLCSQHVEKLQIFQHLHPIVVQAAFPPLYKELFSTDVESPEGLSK
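Luminescence from a UAS-regulated Photinus luciferase reporter in stably transfected Drosophila Schneider cells is measured; decreased signal marks ROR gamma inhibition. Fusion expression is induced by 700 uM copper sulfate for 20 hr.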
BCR signal inh – qHTS Assay to Find Inhibitors of Chronic Active B-Cell Receptor Signaling; ABC-DLBCL IkBa-CBG/CBR reporter, luminescence ratio, 4 h; Potency, µM (doses to about 46.1 µM), without a hit: at the top dose activity change, negative = inhibition, actives largely listed as inhibitors; 340,000 compounds, 0.05% hits; active means well fitted inhibition curve with a large enough effect in the signal ratio, with a control signal flat, not every such curve was filed as active; inconclusive means small, poorly fitted or top-dose-only effect, or effect the other way, or a change in a side signal; the % refers to the signal ratio;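 further: plate controls were basal doxycycline-induced cells for no effect and cells given 10 µM MG132 for full effect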
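Cell line TMD8 (human ABC DLBCL), stably expressing tet-inducible CBG68-IkBa fusion and CBR; IMDM/0.5% FBS; cpd up to 46 uM; dox induction, 4 h, 37C/5% CO2; dual luminescence; green/red ratio; MG132 control.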
uPA surface inh – qHTS for Inhibitors of Cell Surface uPA Generation. cell surface uPA generation assay, qHTS. Potency, µM (top dose mostly 38.3 µM), inactives show at the top dose activity change, negative = inhibition, hits mostly inhibitors. 330,000 compounds, 0.31% hits; active means well fitted inhibition curve with a large enough effect; inconclusive means small, poorly fitted or top-dose-only effect; inactive means no such curve, though single readings can be large or run the other way; tested in mouse RAW 264.7 cells; further: on the % scale 0 is the no-effect control and ±100 the full control effect; nearly all actives have a fitted effect of over 55% in size
a7 integrin act – qHTS for Activators of Integrin-Mediated Alleviation for Muscular Dystrophy. alpha7betagal myoblasts, beta-gal FDG fluorescence, 48 h. Potency, µM (top dose mostly 38.3 µM), inactives show top-dose activation, usual class: activators. 350,000 compounds, 0.064% hits. AID 624291, 2012;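 further: 100% = response of the positive control SU9516; nearly all actives have a fitted effect of over 60% in size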
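Alpha7betagal+/- myoblasts (passage 13) were plated 16-24 hr, then exposed to compounds (1:260 dilution of DMSO stock) for 48 hours at 37C. After MPER lysis, β-galactosidase reporter activity was read as FDG fluorescence (ex 480/em 540) after 30 minutes.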
Gal4-VP16 FLuc – VP16 counterscreen qHTS for inhibitors of ROR gamma transcriptional activity; Drosophila S2 Gal4-VP16 UAS-luciferase, luminescence, 20 h; Potency, µM (highest dose often 53.6 µM), inactives show at the highest dose activity, negative = inhibition, actives largely listed as inhibitors; 310,000 compounds, 3.5% hits; AID 2546, 2010;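 further: Gal4-VP16 expression switched on by copper sulfate through the metallothionein promoter; on the % scale 0 is the no-effect control and ±100 the full control effect; nearly all actives have a fitted effect of over 50% in size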
Starred values were filed as active, the others as inactive; ? = inconclusive; / = no result given; [ ] = remark or other dose. An excerpt weighted towards active compounds, which were near 5.5% of everything screened. Unless noted, the call rests on the fitted dose curve; in most records, active means well fitted curve in the direction sought with a large enough effect; inconclusive means small, poorly fitted or top-dose-only effect, or another doubt; inactive means no such curve, though single readings can be large; an effect the other way counts as inactive or inconclusive. Potency means the concentration at half of the fitted maximal effect.

SMILES | Mito fusion yeast | RORgamma inh | BCR signal inh | uPA surface inh | a7 integrin act | Gal4-VP16 FLuc
CC12CCC3C(CC3(C)C)C(C)(CCC1=O)O2 (centres undefined) | / | -8% | / | / | / | 0%
O=C(NC1CCCCC1)c1n[nH]c2c1CCCCC2 | 14% | / | ? | 3.2µM* | 5% | /
COC[C@H]1OC=C[C@@H](OC)[C@@H]1OC | / | 3% | / | / | / | -7%
C=CCNC(=O)/C(C#N)=C/c1ccc(OS(=O)(=O)c2ccc(C)cc2)c(OC)c1 | -5% | 11µM* | ? | -3% | 4% | ?
O=C(CN1C(=O)c2ccccc2S1(=O)=O)c1ccc(OC(F)F)cc1 | 1% | 13µM* | -1% | -6% | 19% | 10µM*
COc1ccc(NC(=S)NCc2ccc3c(c2)cc(C)n3C)cc1 | -13% | 4.5µM* | ? | -7% | -10% | 11µM*
Cc1ccc(-c2[nH]n3c(=O)c4c(nc3c2C)CCCC4)cc1 | 3% | -1% | ? | -4% | 14% | -12%
O=S(=O)(CC(CN1CCCCC1)N1CCCCC1)c1ccc2ccccc2c1 (centres undefined) | 0% | 13µM* | ? | -14% | -60% | ?
CCOC(=O)c1c(NC(=O)C(C)N2CCN(C(=O)c3ccco3)CC2)sc2c1CCCC2 (centres undefined) | 15% | -35% | ? | -1% | -33% | 11µM*
O=C(N/N=C(\CC(=O)c1cccs1)C(F)(F)F)c1ccncc1 | 12% | -19% | ? | -16% | 20% | -29%
COc1cccc(C(O)c2cnc(C(C)C)n2C)c1 (centres undefined) | 1% | 2% | -7% | 1% | -4% | -3%
COc1ccc(C(NC(C)=O)c2cc(Cl)c3cccnc3c2O)cc1 (centres undefined) | 0% | 2µM* | 0% | 6.3µM* | 0% | 1.6µM*
Cc1nc2ccc(NC(=O)c3cncc(Br)c3)cc2s1 | 0% | ? | -1% | 27% | 28% | 23%
Cc1cccc(NCc2n[nH]c(=S)n2-c2ccccc2)c1 | -7% | 10µM* | 0% | 0% | 10% | -18%
CCOc1ccccc1NC(=S)N1CCN(c2ccc(O)cc2)CC1 | -19% | -15% | 0% | ? | 8% | 17%
Cc1ccc(Cc2cnc(NC(=O)/C(C#N)=C/c3ccc(-c4ccc([N+](=O)[O-])cc4)o3)s2)cc1 | 0% | 2.2µM* | -2% | 5% | 21% | 0%
COc1ccc(Cc2nc3ccccc3n2CC(=O)N/N=C/c2ccc(O)cc2)cc1OC | -4% | 11% | ? | 12% | -22% | -5%
CN(C)c1ccc(N2C(=NC(=O)CC3CCCCC3)SC3CS(=O)(=O)CC32)cc1 (centres undefined) | 1% | -2% | -1% | 2% | 28% | 4%
COC(=O)C1=C[C@@H](C(=O)OC)[C@H]2C3=C(C(=O)[C@@]2(C)NC(=O)c2ccccc2)[C@H](C)C(C(=O)OC)=C(C(=O)OC)[C@@H]3C1 | / | 0% | / | / | / | 0%
COc1ccc(C(=O)c2ccc(OC)c(OC)c2)cc1OC | 4% | 4% | 1% | -1% | -19% | -16%
O=S(=O)(c1ccc(F)c(F)c1F)N1CCN(c2ncnc3sccc23)CC1 | / | / | 2% | -8% | 0% | /
CCOC(=O)Cc1c(C)nc2c(-c3ccc(Cl)cc3)c(C)[nH]n2c1=O | 1% | 6.3µM* | 11% | -10% | -8% | 6.3µM*
Cc1cccc(NCc2nc3ccccc3n2Cc2ccccc2)c1 | 7% | 1µM* | -11% | -2% | 12% | ?
Cc1cc(C)nc(N/N=C/c2ccccc2)n1 | 8% | ? | ? | / | 18% | 17%
Cc1ccccc1Nc1c(-c2ccc(N3CCOCC3)cc2)nc2ncccn12 | -2% | 23% | -10% | ? | 13% | 4%[10 µM]
SMILES | Mito fusion yeast | RORgamma inh | BCR signal inh | uPA surface inh | a7 integrin act | Gal4-VP16 FLuc
C/C(=N\NC(=S)NC1CCCCC1)c1ccc(O)cc1 | 0% | 4.5µM* | ? | 6% | -36% | ?
O=c1c(-c2cccc(F)c2)nc2cncnc2n1Cc1ccccc1 | / | 12% | / | / | / | 8%
CCCN(CC(=O)Nc1ccccc1OC)C(=O)c1cc(-c2cccs2)nn1-c1ccccc1 | ? | / | ? | 8% | 10% | /
COc1ccc(Br)cc1/C(C)=N/NC1=NCCN1 | 3% | ? | -10% | -10% | -17% | 13µM*
Cc1noc(C)c1C(=O)N1CCC2(CCN(Cc3ccncc3)CC2)CC1 | / | -14% | / | / | / | 3%
COc1ccc(/C=C2\COc3ccccc3C2=O)cc1OC | -11% | ? | ? | -2% | -32% | ?
COc1ccc(CCNC(=O)c2ccc3[nH]c(C)c(C)c3c2)cc1OC | / | / | 1% | / | / | /
Cn1nnnc1Sc1ncnc2scc(Br)c12 | / | / | ? | 2.8µM* | / | /
COc1ccc(NC(=S)Nc2ccc3nsnc3c2)cc1 | -5% | 10µM* | -1% | ? | 8% | 5.6µM*
Cc1cc(N/N=C/c2ccccc2[N+](=O)[O-])nc(-n2nc(C)cc2C)n1 | 4% | ? | -7% | -2% | -36% | 0.89µM*
Cc1ccc(-c2c[nH]c(=S)n2-c2ccccc2F)cc1 | -8% | 1.6µM* | -21% | -2% | -44% | 5µM*
Fc1ccc(-c2cnc3n2CCCCC3)cc1 | -4% | 11µM* | 6% | 2% | -21% | -15%
Cc1cccc(NC(=O)/C=C/c2ccc([N+](=O)[O-])s2)c1 | 3% | 6.3µM* | ? | -15% | -51% | 3.2µM*
Cc1ccc(-n2c(-c3cccnc3)n[nH]c2=S)c(C)c1 | 4% | ? | 1% | 3% | 3% | ?
Cc1ccc(NCc2nc3ccccc3n2C)c(C)c1 | -13% | 13µM* | 1% | 1% | -2% | 10µM*
COc1ccc(/C=N/NC(=O)CN(C)C(=O)OCc2ccccc2)cc1OC | 0% | -7% | ? | -19% | 3% | -2%
COc1cccc(NC(=S)N2CCN(c3ccc([N+](=O)[O-])cc3)CC2)c1 | -1% | 0% | 3% | -4% | -22% | 7%
COc1cc(C(=O)N/N=C/c2cn(Cc3ccccc3)c3ccccc23)ccc1O | -6% | 13µM* | ? | -6% | 16% | ?
O=C(COc1ccc(Br)cc1Cl)NC(=S)N1CCc2ccccc21 | -5% | 0.79µM* | ? | -2% | ? | 0.71µM*
CC1=NN(C(=O)c2ccc(Br)cc2)C(O)(C(F)(F)OC(F)(F)F)C1 (centres undefined) | -1% | 11µM* | -3% | -4% | -3% | 18µM*
CN(C)c1ccc(-c2nc(Nc3ccncc3)c3ccccc3n2)cc1 | / | ? | / | / | / | 16µM*
